Measured potencies and affinities stand elsewhere. Active and inactive are the calls of the source.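 The calls were made as follows: active = fluorescent signal decreased by at least 40%; inconclusive = no clear call, values can overlap the other calls; inactive = the rest, including activity opposite to the expected direction.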

A short description of the assay: fibronectin fibrillogenesis inhibitors in fibroblasts, dose response, AH1F cells, Alexa488-fibronectin fluorescence, cherry-pick, set 2 (AID 1117283).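 Also: AH1F fibroblasts given Alexa488-labelled fibronectin at 24 nM final.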 As to conditions: Alexa488-fibronectin deposition fluorescence, overnight; series mostly up to 35 µM; activity change, negative = inhibition: at the top concentration.
With `CCC(C)(C)NC(=O)C(OC(=O)c1ccco1)c1ccccc1OC` (configuration not stated), the “activity change, negative = inhibition” value was 3.17% (inactive).
As to `CN1c2ccc(-c3ccccc3)cc2[C@@H]2[C@@H](CCN2C(=O)CN2CCOCC2)[C@@H]1CO`, the “activity change, negative = inhibition” value is -1.89% [at 30 µM] (inactive).
With `CC1(C)Cc2c(C#N)c(SCC(=O)c3ccccc3)nc(N3CCOCC3)c2CS1`, the “activity change, negative = inhibition” value was -6.32% (inactive).
The same measure for `Cc1cc(C)c(S(=O)(=O)Nn2cnnc2)c(C)c1`: -9.22% (inactive); for `Cc1ccc(S(=O)(=O)N2CC[C@H]3[C@H](CO)Nc4ccc(-c5cccc(C(=O)N(C)C)c5)cc4[C@H]32)cc1`: 3.11% (inactive); for `Cc1ccc(C(O)c2ncc(-c3cccc4ccccc34)[nH]2)cc1F` (configuration not stated): -7.33% (inactive).
For the compound `O=C(NCc1ccccc1)c1ccc(-c2cn[nH]c2)c2ccoc12`, the “activity change, negative = inhibition” value is 2.33% (inactive).
As for `c1ccc2[nH]c(SCc3cn4cccnc4n3)nc2c1`, the “activity change, negative = inhibition” value is 1.3% (inactive).
For the compound `CO[C@@H]1CN(C)C(=O)c2cc(NC(=O)Nc3ccc(Cl)c(Cl)c3)ccc2OC[C@H](C)NC[C@@H]1C`, the “activity change, negative = inhibition” value was -5.63% (inactive).
For the compound `COc1ccc(CCNC(=O)C2CCN(Cc3nc(-c4ccccc4F)oc3C)CC2)cc1OC`, the “activity change, negative = inhibition” value was 7.77% (inactive).
`C[C@@H]1CN([C@@H](C)CO)C(=O)c2cc(-c3ccncc3)cnc2O[C@@H]1CN(C)C(=O)Cc1cccnc1`: the “activity change, negative = inhibition” value was 0.086% (inactive).
Regarding `C[C@H]1CN([C@@H](C)CO)C(=O)c2cc(NC(=O)CCCN(C)C)ccc2O[C@@H]1CN(C)Cc1ccc(-c2ccccc2)cc1`, the “activity change, negative = inhibition” value is 38.9% (inactive).
Next, `O=C(Nc1ccccc1F)N1C[C@H]2[C@@H](c3ccccc31)[C@@H](CO)N2C(=O)C1CC1`: 14.7% (inactive); `COCC(=O)Nc1ccc2c(c1)C(=O)N(C)[C@H]1CC[C@H](CC(=O)NCc3ccccc3Cl)O[C@H]1CO2`: -9.35% (inactive).
Take `COCC(=O)Nc1ccc2c(c1)C(=O)N(C)[C@H]1CC[C@@H](CC(=O)NCc3ccccc3Cl)O[C@@H]1CO2`: the “activity change, negative = inhibition” value is 8.6% (inactive).
Next, `CO[C@H]1CN(C)C(=O)c2ccc(NC(=O)c3ccc(-c4ccccc4)cc3)cc2OC[C@@H](C)NC[C@H]1C`: 2.37% (inactive).
For the compound `CN1c2ccc(-c3ccccc3)cc2[C@H]2[C@H](CCN2C(=O)CN2CCOCC2)[C@@H]1CO`, the “activity change, negative = inhibition” value is 6.7% (inactive).
For the compound `CN1c2ccc(-c3ccccc3)cc2[C@@H]2[C@@H](CCN2C(=O)CN2CCOCC2)[C@H]1CO`, the “activity change, negative = inhibition” value is 3.99% [at 30 µM] (inactive).
Next, `COc1cccc(-c2ccc3c(c2)[C@H]2[C@H](CCN2S(=O)(=O)c2cccc(OC)c2)[C@@H](CO)N3)c1`: -7.16% (inactive); `CC(C)NC(=O)N(C)C[C@H]1Oc2ccc(NC(=O)CCN3CCOCC3)cc2C(=O)N([C@H](C)CO)C[C@@H]1C`: -5.12% (inactive); `C[C@H](CO)N1C[C@H](C)[C@@H](CN(C)Cc2ccccc2)Oc2ncc(-c3ccccc3)cc2C1=O`: 11.5% (inactive).
Next, `COC(=O)C[C@@H]1CC[C@H]2[C@@H](COc3ccc(NC(=O)Cc4cccs4)cc3C(=O)N2C)O1`: 1.52% (inactive); `COCC(=O)Nc1ccc2c(c1)C(=O)N(C)[C@@H]1CC[C@H](CC(=O)NCc3ccccc3Cl)O[C@H]1CO2`: -3.95% (inactive); `C[C@H](CO)N1C[C@H](C)[C@@H](CN(C)C(=O)c2cccc(F)c2)Oc2ncc(-c3ccccc3)cc2C1=O`: 7.51% (inactive).
Next, `CO[C@@H]1CN(C)C(=O)c2ccc(NC(=O)c3ccc(-c4ccccc4)cc3)cc2OC[C@@H](C)NC[C@@H]1C`: 2.75% (inactive).
As for `COc1ncccc1C(=O)NC1CCCc2c1cnn2-c1ccc(C)c(C)c1` (configuration not stated), the “activity change, negative = inhibition” value was -5.54% (inactive).
Next, `Cc1c(NC(=O)c2ccc3nsnc3c2)cccc1[N+](=O)[O-]`: 11.2% (inactive); `C[C@@H]1CN([C@@H](C)CO)C(=O)c2cc(-c3ccccc3)cnc2O[C@H]1CN(C)C(=O)c1cccc(F)c1`: -1.69% (inactive).
The same measure for `O=C(CCC(=O)c1cccs1)NCc1cccnc1`: -2.53% (inactive); for `CC(C)(C)[S@](=O)N1Cc2cc(C(=O)NCc3ccccc3F)nc(-c3cccc(-c4cncnc4)c3)c2[C@@H]1CCO`: 7.09% (inactive); for `O=C(Nc1ccccc1F)N1C[C@H]2[C@@H](c3ccccc31)[C@H](CO)N2C(=O)C1CC1`: -11.4% (inactive).
The same measure for `C[C@H](CO)N1C[C@H](C)[C@@H](CN(C)C(=O)Nc2cccc3ccccc23)Oc2c(NC(=O)Nc3ccc(C(F)(F)F)cc3)cccc2C1=O`: 3.45% (inactive).
Regarding `NC(=O)C1=C[C@H](c2coc3ccccc3c2=O)C[C@H](OCCCCO)O1`, the “activity change, negative = inhibition” value was 12.8% (inactive).
For the compound `O=C(CCNS(=O)(=O)c1cccc2nonc12)NC1CCCc2ccccc21` (configuration not stated), the “activity change, negative = inhibition” value is 2.12% (inactive).
Turning to `O=C(NCCS(=O)(=O)N1CCN(c2ccc(F)cc2)CC1)c1ccc(Br)o1`, the “activity change, negative = inhibition” value is -8.57% (inactive).
In the case of `CO[C@H]1CN(C)C(=O)c2cc(NC(=O)Nc3ccc(Cl)c(Cl)c3)ccc2OC[C@H](C)NC[C@@H]1C`, the “activity change, negative = inhibition” value is -8.06% (inactive).
For `Cc1oc2ccc(O)cc2c1C(=O)c1ccc(Br)cc1`, the “activity change, negative = inhibition” value is -1.43% (inactive).
